# Measurements published in ChEMBL document CHEMBL4513216, “Probing the Open Global Health Chemical Diversity Library for Multistage-Active Starting Points for Next-Generation Antimalarials” (ACS Infect Dis, 2020).
# Screen size: about 69,000 compounds; about 8,600 (12%) showed an effect of 50% or more. The sample as a whole holds a higher share of strong results than the screen did.
# Tested on: Plasmodium berghei
# Experiment: Screen against P. berghei liver stage (PbLuc), transformed with Luciferase, at 10uM
# Type: functional, HepG2
# Settings: tested at 10 uM
row,SMILES,INHIBITION
1,Cn1c(Cn2ccnc2)nnc1C1CCN(C(=O)c2ccncc2)CC1,-22.1%
2,CCN1CCN(C2CCN(Cc3noc(C)n3)CC2)C1=O,51.2%
3,CN(C)CC(C)(C)Cn1cnc(-c2ccccc2)c1-c1ncc[nH]1,18.8%
4,O=C(c1cc(C2CC2)[nH]n1)N1CCN(c2nccs2)CC1,6.02%
5,Cc1cc(C2CCCN2C(=O)CN(C)Cc2ccccc2)no1 (configuration not stated),58.7%
6,CCOCCCNC(=O)CN(c1cccc(F)c1)S(C)(=O)=O,30%
7,O=S(=O)(CCO)CCc1ccccc1Cl,25.2%
8,c1cncc(N2CCOC3(CCCN(c4nncs4)C3)C2)c1 (configuration not stated),26.3%
9,CCC(CCN)n1ccc(C(F)(F)F)n1 (configuration not stated),35.2%
10,CN(C)C(=O)N1Cc2ncn(C)c2C(COCC2CCOCC2)C1 (configuration not stated),6.6%
11,Cc1ccc(-c2nc(CC(=O)NCC3CCOC3)cs2)o1 (configuration not stated),71.2%
12,O=C(CCn1ccc2ccccc21)N1CCC(Nc2cccnn2)CC1,-35.2%
13,CCOCC(=O)NCC(Cc1cccc(F)c1)N1CCCCC1=O (configuration not stated),54.1%
14,Cc1nnc([C@@H]2CC[C@@H]3[C@@H](CCN3C3CCC3)O2)o1,23.3%
15,CN(C)C(=O)N1CC[C@]2(O)CCN(C(=O)c3ccc(C#N)nc3)C[C@@H]2C1,42.4%
16,NC(=O)N1CC[C@@H]2O[C@@H](COCC(=O)N3CCCC3)CC[C@@H]21,15.4%
17,O=C(NCc1cccnc1)[C@H]1C[C@@H]2CCN(c3ccncn3)C[C@H]2O1,48%
18,CC(C)(C)C(=O)CN1CCc2ccccc2NCCC1=O,15.4%
19,CS(=O)(=O)N1C[C@H]2CCCN(Cc3ccsc3)[C@H]2C1,21.6%
20,COc1ccc(CN(CCC#N)CCN2CCOCC2)c(OC)c1,31.9%
21,CCOC(=O)c1n[nH]cc1-c1cncn1CCCn1nc(C)cc1C,15.9%
22,CCC(C)NC(=O)c1sccc1-n1cnnn1 (configuration not stated),-5.22%
23,CS(=O)(=O)N[C@@H]1COC[C@@H]2CN(Cc3ccoc3)C[C@@H]21,15.4%

row,SMILES,INHIBITION
1,Cc1cccc(CN(C(=O)NCc2ccccn2)C2CC2)c1,19.4%
2,Cc1nc(C)c(C(C)NCc2c(C)nn(C)c2N(C)C)s1 (configuration not stated),-15.1%
3,CNc1ccc(CC2CCCN(C(=O)c3cnccn3)C2)nn1 (configuration not stated),32.3%
4,CSc1ccccc1CN1C[C@H]2CC[C@@H](C1)N(CC1CC1)C2=O,28.3%
5,CN(C)C(=O)C1CCN(c2cncc(-n3cccn3)n2)CC1,41.4%
6,Cc1ccc(C(=O)N2CCN(Cc3cccs3)CC2)n1C,19.4%
7,Cc1nn(C)cc1-c1ccnc(N2CCSCC2)n1,47.2%
8,CC(NC(=O)NCCCn1cncn1)c1ccccc1F (configuration not stated),11.9%
9,Cc1ccc(-c2nc(CCNC(=O)NCC(C)(C)C(N)=O)co2)cc1,27.6%
10,CNc1nc(C(=O)N2CCC3(CCCN(CCOC)C3=O)C2)cs1 (configuration not stated),36.2%
11,CCN1CCC(CNCc2c[nH]nc2C(C)(C)C)C1 (configuration not stated),11.4%
12,O=C(c1cc2c(s1)CCC2)N1CCC(c2ccncc2)CC1,32.3%
13,COc1ccc(-n2cnnc2SCCC#N)cn1,33.4%
14,COC(=O)CC1C(=O)NCCN1c1nc2c(s1)c(C)nn2C (configuration not stated),51.1%
15,COc1ccc(CN2CCN(C(=O)c3ccc(C)n3C)CC2)cc1,46.2%
16,CCSCCNc1nc(-c2ccccn2)nc2c1c(C)nn2C,51.3%
17,O=C1C(NS(=O)(=O)c2ccc(F)cc2)CCN1Cc1ccccc1 (configuration not stated),23.5%
18,CN(C)S(=O)(=O)Nc1ccc(Oc2ccc3c(c2)OCO3)cc1,41.2%
19,Cc1ccc(CN2Cc3nnn(C)c3C(COCc3ccccc3)C2)o1 (configuration not stated),28.4%
20,CC(C)CS(=O)(=O)N1C[C@@H]2C[C@H](C(=O)Nc3cccnc3)[C@H](C1)O2,-10.3%
21,Cc1cc(C)nc(CCNc2nccc(CCC(F)(F)F)n2)n1,38.2%
22,O=C(CCOc1ccccc1F)N1CCCC(n2cncn2)C1 (configuration not stated),36.065%
23,Cc1nc(CN2CCN(c3cncc(Cl)n3)CC2)no1,14.6%

row,SMILES,INHIBITION
1,CC(C)NC(=O)[C@@]12CCO[C@@H]1CCN(Cc1ccco1)C2,60.3%
2,C=C(C)CN1CCC(n2cc(C3CCCC3)nn2)CC1,46.4%
3,COC(=O)C(c1cc(F)ccc1F)N(C)C(=O)c1ccccn1 (configuration not stated),36.1%
4,CC(=O)NCc1ccc(-n2ccnc2C)nc1,57.6%
5,O=C(O)[C@]12CCCN(C3CCOC3)C[C@H]1CN(c1nncs1)C2 (some centres not stated),4.98%
6,O=C(C1CCCC1)N1C[C@@H]2CCN(c3cnccn3)C[C@@H]2C1,16.1%
7,CN(C1CCN(c2ccccn2)CC1)S(=O)(=O)c1ccc(F)cc1,8.13%
8,CN(CC(=O)Nc1cccnc1)CC1CCCN1c1cccnn1 (configuration not stated),53.4%
9,COC(=O)c1cc(C)nc(N2CCN(Cc3ccn(C(C)C)c3)CC2)n1,24.2%
10,CC(=O)N1CCC(C(=O)NC(C)c2cccc(OC(F)F)c2)CC1 (configuration not stated),58.3%
11,CC(NC(=O)CCCOc1ccc(F)cc1)c1nnc2n1CCC2 (configuration not stated),-12.2%
12,Cc1cnc(N2CCC3(CC2)CC3CNC(=O)N(C)C)nc1 (configuration not stated),7.24%
13,CN(Cc1ccco1)C(=O)C1=NN(C)C(=O)CC1,-14.3%
14,Cc1nc(NC(=O)OC(C)(C)C)sc1C#N,53.4%
15,Cc1nnc2n1CCN(Cc1csc(CC(=O)N(C)C)n1)C2,16.7%
16,Cc1ccc(NC(=O)c2ccc(N3CCCCC3)nn2)c(Cl)c1,11.3%
17,COc1ncccc1CN1C[C@@H]2COC[C@]2(COCC(=O)N(C)C)C1,-3.52%
18,COC(=O)c1cc(OCC2CCC2)cc(C(=O)NCC(C)(C)O)c1,40.2%
19,CC(C)(C)CCNc1nccc(-c2c[nH][nH]c2=O)n1,57.5%
20,NCc1cnc(Nc2ccccc2)nc1,23.1%
21,CN1CCN(C)C2(CCN(C(=O)CC(F)(F)F)CC2)C1=O,27.5%
22,COc1cc(CNc2nc3c(c(=O)[nH]2)CCNC3)cc(OC)c1OC,57.8%
23,Fc1cccc(Cc2cncc(C3CCCN3C3CCOCC3)n2)c1 (configuration not stated),41.1%

row,SMILES,INHIBITION
1,Cc1ccc(CN2Cc3ccnn3CC(C(=O)NCC3CC3)C2)o1 (configuration not stated),-31%
2,CCOCC(=O)NCC(Cc1cccc(F)c1)n1cccc1 (configuration not stated),47.2%
3,CCc1cnc(CN(C(C)=O)C2CCN(CCN3CCCCC3)C2)o1 (configuration not stated),31.9%
4,CC(=O)N1CCN(CCNC(=O)c2nc3ccccc3c(=O)[nH]2)CC1,-96.2%
5,COc1ccc(C2(NC(=O)CCn3cncn3)CCCCC2)cc1,62.6%
6,O=C1[C@@H]2CCN(Cc3ccccn3)C[C@@H]2OCCN1c1ccccc1,10.1%
7,CN1CC2(CCCN(c3cc(N4CCCCC4)ncn3)C2)OC1=O (configuration not stated),60.1%
8,Cc1cc(NC(=O)C(C)Oc2ccc3c(c2)OCO3)no1 (configuration not stated),14.6%
9,Cc1cnn(CC2CCN(CC(O)CN3CCC(C)CC3)CC2)c1 (configuration not stated),30.4%
10,COCCOCC(=O)N1C[C@@H]2CC[C@H](Oc3ccccc3)[C@@H]2C1,7.52%
11,COCC1CC2(CCN(S(=O)(=O)C3CC3)CC2)CN1c1ncccn1 (configuration not stated),19.5%
12,Cc1cc(-c2cnc(NC3CCCC3)nc2-c2ccc(C)o2)on1,11.1%
13,c1cncc(CN2CCCn3nnc(COCC4CC4)c3C2)c1,64.7%
14,O=C(c1ccco1)N1CC[C@@H]2O[C@@H](COCCN3CCCC3)CC[C@@H]21,83.5%
15,Cc1sc2nc(CCN)nc(N3CCS(=O)(=O)CC3)c2c1C,31.3%
16,CCOC(=O)CC(NC(=O)c1cn(Cc2ccccc2F)nn1)C(C)C (configuration not stated),72.6%
17,CCCC(=O)N(CC)C(c1cccnc1)c1ccc2c(c1)CCO2 (configuration not stated),29.4%
18,Cc1cc(NC(=O)c2nn(C3CCS(=O)(=O)C3)c3c2CCCC3)no1 (configuration not stated),26.7%
19,CC(C)C(=O)N1CC[C@H]2N(C)CC[C@@]2(C(=O)N2CCCC2)CC1,3.81%
20,Cn1cccc1C(=O)N1CCC2(CCN2c2ncccn2)C1 (configuration not stated),72.2%
21,Cc1ccc(N2CCCC(NCc3ccc4c(c3)CCO4)C2)nn1 (configuration not stated),7.12%
22,COc1ccc(-c2ccnc3nc(N4CCCC4)[nH]c(=O)c23)cc1OC,40%
23,O=C(NCc1ccccc1)c1nn(C2CCS(=O)(=O)C2)c2c1CCCC2 (configuration not stated),20.1%

row,SMILES,INHIBITION
1,CN(C)c1ncccc1N(C)C(=O)Cn1cc(-c2ccccc2)nn1,-0.85%
2,O=C(c1sccc1-n1cnnn1)N1CCC2(CCCCC2)CC1,28.1%
3,O=C(NCc1cc(=O)n2c(n1)CN(CC1CCOC1)CCC2)C1CC1 (configuration not stated),26.8%
4,CCCN(Cc1ccc(C#N)cc1)Cc1nnsc1Cl,52%
5,Cc1cc(CN2CCN(C(=O)NCc3ccoc3)CC2)no1,-7.35%
6,Cc1cc(C)n(CC(C)NCc2cnc3c(C)cccn23)n1 (configuration not stated),60.4%
7,Cc1ccc(S(=O)(=O)N2C[C@H]3C[C@H](NC(=O)c4cscn4)[C@H]3C2)cc1,25.6%
8,Cn1cc(CN2CCc3onc(C(=O)Nc4cccnc4)c3C2)cn1,43.4%
9,Cc1cnn(CC2CCCCN2C(=O)c2ccc(N(C)C)nc2)c1 (configuration not stated),-4.16%
10,CNC(=O)c1sccc1N(C)S(=O)(=O)c1ccc(Cl)cc1,84.7%
11,O=C(c1cccnc1O)N1CCOC(Cc2cccc(C(F)(F)F)c2)C1 (configuration not stated),31.7%
12,CCc1nnc(NC(=O)c2ccc(C3CCCN3CC(C)C)s2)s1 (configuration not stated),15.9%
13,Cn1cc(-c2ncc3c(c2C(=O)O)CCN(CC2CC2)C3)cn1,46.6%
14,O=C(CCc1ccsc1)NCC1CCN(C2CC2)C1 (configuration not stated),22.8%
15,COc1c(C)cnc(CSc2nnc(N3CCCC3)s2)c1C,32.9%
16,CC(SCC(=O)N(C)CC(=O)NC1CC1)c1cc(F)ccc1F (configuration not stated),49.3%
17,O=C(CO)N1CCC(c2cncc(-c3cccc(Cl)c3)n2)CC1,46.6%
18,COCCN1CCC(Cc2cnc(-c3ccccc3C(=O)O)cn2)CC1,53%
19,COc1ccc2[nH]cc(C(=O)N3C[C@@H](O)[C@H](NS(C)(=O)=O)C3)c2c1,14.6%
20,CCCOCC(=O)N1CCCN(Cc2csc(CC)n2)CC1,1.75%
